Test results: PubChem BioAssay AID588811 (Broad Institute, 2011)
Results with a measured potency or affinity are listed apart. The source made the active and inactive calls.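 The calls were made as follows: active = compounds lowering signal whose fitted half-maximal concentration is at most twice the top tested dose; inconclusive = flat curve with 30 to 70% inhibition, or poor fit; inactive = the rest.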

Target: Dual specificity protein kinase CLK1 (Homo sapiens) (UniProt P49759)
Assay: CLK1 kinase inhibitors, off-target check, dose response, selectivity assay for Dyrk1A inhibitor project, biochemical, cherry-picked samples (AID 588811)
Settings: recombinant CLK1, ADP-Glo luminescence, 2 h; series mostly up to 12 µM

Dual specificity protein kinase CLK1 (Homo sapiens), sequence (P49759 whole entry, looked up): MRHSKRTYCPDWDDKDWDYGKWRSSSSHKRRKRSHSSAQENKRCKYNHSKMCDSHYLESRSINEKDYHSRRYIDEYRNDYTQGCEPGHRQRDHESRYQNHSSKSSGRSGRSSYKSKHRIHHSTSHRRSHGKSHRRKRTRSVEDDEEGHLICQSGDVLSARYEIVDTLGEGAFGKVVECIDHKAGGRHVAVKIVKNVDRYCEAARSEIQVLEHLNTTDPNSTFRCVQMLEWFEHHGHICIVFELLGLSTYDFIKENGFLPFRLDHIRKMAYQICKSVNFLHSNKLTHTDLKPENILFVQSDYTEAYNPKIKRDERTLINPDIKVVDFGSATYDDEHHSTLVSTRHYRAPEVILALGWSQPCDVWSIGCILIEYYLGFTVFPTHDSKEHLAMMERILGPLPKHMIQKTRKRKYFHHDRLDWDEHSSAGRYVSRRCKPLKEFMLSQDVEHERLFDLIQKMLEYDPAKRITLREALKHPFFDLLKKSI

outcome, inactive:
Clc1cc(Cl)cc(CNc2cc(-c3ccc4c(c3)OCO4)ncn2)c1
COc1ccc2c(Cl)c(C(=O)NCc3ccco3)sc2c1
O=C(NCc1ccco1)c1sc2ccccc2c1Cl
Clc1ccc(CNc2nccc(-c3ccc4cn[nH]c4c3)n2)cc1Cl
COc1cccc(-c2sc3ccccc3c2-c2ccc(OCCN3CCCC3)cc2)c1
N#CCSc1nc(Nc2ccc3c(c2)OCO3)c2ccccc2n1
CCCC(=O)Nc1nc(-c2ccc3c(c2)OCCO3)cs1
Cc1noc(NS(=O)(=O)c2ccc(NC(=O)c3oc4ccc(F)cc4c3C)cc2)c1C
Clc1ccccc1-c1ccc2ncnc(NCc3ccc4c(c3)OCO4)c2c1
Cc1ccnc(NC(=O)c2cccc(S(=O)(=O)N3CCN(c4ccccc4)CC3)c2)c1
Clc1ccc(CNc2cc(-c3ccc4c(c3)OCO4)ncn2)cc1
Fc1cccc(Nc2nc(-c3ccncc3)nc3ccccc23)c1
Cc1c(-c2ccnc(NCc3ccc(Cl)cc3)n2)sc(=O)n1C
N#Cc1c(C(F)(F)F)cc(-c2cccc(Cl)c2)[nH]c1=O
COCCNC(=O)c1ccc2c(c1)nc(C)n2-c1cccc(F)c1
CC(=O)Nc1cccc(NC(=O)c2cc3ccccc3o2)c1

Activity change, negative = inhibition, inactive:
COc1cccc(Nc2nc(NCCO)c3ccccc3n2)c1 -8.29% [at 1.35 µM]
